Measurements as given in PubChem BioAssay (NCI).
Compounds without any hit were thinned out: in the full panel of roughly 83,000, 20% have a hit.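 Assay: single dose, 48 h. Readout: percent growth (0 = no net growth; negative = cell death). Active: <10.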 A number with no mark means an inactive call. Active and inactive are the calls of the source.

What was measured:
Assay in all cases: NCI-60 one-dose screen, 48 h (100 = growth as untreated, 0 = no growth, -100 = all killed)
Details in all cases: 10 µM
DU-145 prostate = system: DU-145 prostate
MALME-3M melanoma = system: MALME-3M melanoma
MDA-MB-231 breast = system: MDA-MB-231 breast
RXF 393 renal = system: RXF 393 renal
SF-268 CNS = system: SF-268 CNS
SF-295 CNS = system: SF-295 CNS
SF-539 CNS = system: SF-539 CNS
UACC-257 melanoma = system: UACC-257 melanoma
M14 melanoma = system: M14 melanoma
HCT-15 colon = system: HCT-15 colon
HT29 colon = system: HT29 colon
SNB-75 CNS = system: SNB-75 CNS
PC-3 prostate = system: PC-3 prostate
SK-MEL-5 melanoma = system: SK-MEL-5 melanoma
LOX IMVI melanoma = system: LOX IMVI melanoma
SK-MEL-28 melanoma = system: SK-MEL-28 melanoma
SNB-19 CNS = system: SNB-19 CNS
U251 CNS = system: U251 CNS
UACC-62 melanoma = system: UACC-62 melanoma

| SMILES | growth (DU-145 prostate) | growth (MALME-3M melanoma) | growth (MDA-MB-231 breast) | growth (RXF 393 renal) | growth (SF-268 CNS) | growth (SF-295 CNS) | growth (SF-539 CNS) | growth (UACC-257 melanoma) | growth (M14 melanoma) | growth (HCT-15 colon) | growth (HT29 colon) | growth (SNB-75 CNS) | growth (PC-3 prostate) | growth (SK-MEL-5 melanoma) | growth (LOX IMVI melanoma) | growth (SK-MEL-28 melanoma) | growth (SNB-19 CNS) | growth (U251 CNS) | growth (UACC-62 melanoma) |
| --- | --- | --- | --- | --- | --- | --- | --- | --- | --- | --- | --- | --- | --- | --- | --- | --- | --- | --- | --- |
| CN1CCN(c2ccc(Nc3nc(NCCCNC(=O)c4ccc(Cl)cc4)c4sccc4n3)cc2)CC1 | 84.2% | 72.6% | 61.1% | 37.6% | 77% | 98% | 18.7% | 71.9% | 68.6% | 26.8% | 35.4% | 99.5% | 61.6% | 72.4% | 59.7% | 89.1% |  |  |  |
| COc1ccc(-c2nc(S(=O)(=O)c3ccc(C)cc3)c(S(=O)(=O)CC(=O)N(C)Cc3ccccc3)o2)cc1 | 35.5% | 16.7% | 2.89% (active) | -54.4% (active) | 64.8% | 78.5% | 36.8% | 67.9% | 35.7% | -39.6% (active) | 8.42% (active) | 78.7% | 63.7% | 78.4% | -91.1% (active) | 64.8% | 72.1% | 23.6% | 46.7% |
| COc1cccc(C(N)=Nc2ccc(OCCCCCCn3cncn3)cc2)c1 | 33% | 43.4% | 13.6% |  | 68.9% |  | -31.3% (active) | 56% | 9.26% (active) | 16.8% | -27.9% (active) | 54.4% | 34.4% |  | 36% | 51.4% | 37.6% | 10.3% |  |
| COc1ccc(-c2nc(S(=O)(=O)c3ccccc3)c(S(C)(=O)=O)o2)cc1 | -92.8% (active) | -92.7% (active) | -76.2% (active) | -90.8% (active) | 61.8% | 87.3% | -95.9% (active) | -38.6% (active) | -24% (active) | -73% (active) | -55.2% (active) | 77.1% | 78.2% | 66.5% |  | -82.9% (active) | 84.4% | 12% | 33.5% |
| O=C(CS(=O)(=O)c1oc(-c2ccc(Cl)cc2)nc1S(=O)(=O)c1ccccc1)N1CCCC1 | -100% (active) | -99.2% (active) | -88.3% (active) | -97.8% (active) | 74.5% | 80.8% | -78.6% (active) | -77.8% (active) | -31.5% (active) | -89.3% (active) | -40.6% (active) | 55.7% | 78.8% | 84.2% | -100% (active) |  | 80.9% | 37.5% |  |
| Cc1cc(C)nc(SCC(=O)Nc2ccc(S(N)(=O)=O)cc2)n1 | 114% | 99.1% | 103% | 96% | 125% | 99.8% | 94.8% | 107% | 114% | 104% | 118% | 127% | 98.2% | 97.2% | 96.7% | 110% | 94.1% | 101% | 96.7% |
| O=C(Nc1ccc(OCc2ccccc2)cc1)Nc1ccc(Cl)c(C(F)(F)F)c1 | 13% | -30.8% (active) | -20% (active) | -3.2% (active) | 14.9% | -26.5% (active) | -46.9% (active) | -20.7% (active) | 19.3% | 9.69% (active) | 6.91% (active) | -20.2% (active) | -0.967% (active) | -96.6% (active) | -25.1% (active) | 14.3% |  | -10.2% (active) | 14.1% |
| Cc1ccc(NC(=O)NCn2c(=O)[nH]c3ccccc3c2=O)cc1 | 89% | 79.3% | 40.7% | 30.3% | 64.3% | 95% | 58.2% | 94.5% | 79.2% | 92.1% | 109% | 29% |  | 85.1% | 83.7% | 94.5% | 52.6% | 61.5% | 60.9% |
| COc1ccc2[nH]c(O)c(N=NC(=O)COc3ccc(NC(=O)Nc4ccc(Cl)cc4)cc3)c2c1 | 18.5% | -14.4% (active) | -69.9% (active) | 44.1% | -10.3% (active) | 14% | -39% (active) | 51.8% | -27.2% (active) | 99.5% | 8.21% (active) | 42.8% | 18% | 32.2% | -59.7% (active) | -72.3% (active) |  |  | -30.2% (active) |
| CCCCCc1ccc(S(=O)(=O)Nc2cc(-c3csc(N(C)C(C)=O)n3)ccc2N2CCN(C)CC2)cc1 | 70.5% | -57.1% (active) | -2.21% (active) | -73.8% (active) | 73.2% | -10.1% (active) | -58.7% (active) | -21.8% (active) | 28.3% | 1.4% (active) | 15.2% | 40% |  | -6.97% (active) | -71.1% (active) | 11.8% |  | 19.6% | -62.2% (active) |
| CC(C)NC(=O)c1cc(-c2ccc(NC(=O)Nc3ccc(N4CCN(C)CC4)c(C(F)(F)F)c3)cc2)nc2cccnc12 | -88.7% (active) | -96.3% (active) | -91.6% (active) | -89.8% (active) | -42.9% (active) | -96.5% (active) | -100% (active) | -88.6% (active) | -86.6% (active) | -89.6% (active) | -86.6% (active) | -96.2% (active) | -72.9% (active) | -100% (active) | -99.2% (active) | -99.3% (active) | -93.2% (active) | -86.2% (active) | -97.1% (active) |
| O=C(NCCCCC(c1ccc(F)cc1)c1ccc(F)cc1)NCCCc1cccnc1 | 22% | -13% (active) | 44.8% | 30.8% | 52.4% | 18.5% | 0.987% (active) | 25.8% | -20.2% (active) | 14% | 14.4% | 53% | 11.5% | -90.5% (active) | 42.5% | 20.8% |  | 26.4% | 41.6% |
| O=C(CS(=O)(=O)c1oc(-c2ccc(Cl)cc2)nc1S(=O)(=O)c1ccc(Cl)cc1)N1CCOCC1 | 32.3% | -71.3% (active) | -1.43% (active) | -76.1% (active) | 84.6% | 85% | 21.5% | 73.9% | 24.4% | -53.6% (active) | -48.9% (active) | 54.7% | 63.3% | 77.6% | -90.8% (active) | 35% | 86.2% | 35.9% | 56.7% |
| CN1CCN(c2ccc(Nc3nc(NCCCNC(=O)C4CCCCC4)c4sccc4n3)cc2)CC1 | 67.5% | -97.1% (active) | 39% | -36% (active) | 62.2% | 38.4% | -77.9% (active) | -30.7% (active) | -8.5% (active) | 2.76% (active) | -1.75% (active) | 62.9% | 50.6% | 22.3% | 10.2% | -81.3% (active) |  | 17.1% | 48.5% |
| c1ccc(C(=C(c2ccc(OCCN3CCCCC3)cc2)c2ccc(OCCN3CCCCC3)cc2)C2CCCC2)cc1 | -45.2% (active) | -95.2% (active) | -94.4% (active) | 29.1% | -61% (active) | -63.8% (active) | -96.4% (active) | -34.2% (active) | -44.4% (active) | 34.6% | -96.2% (active) | -24.5% (active) | -37.1% (active) | -100% (active) |  | -75.6% (active) | -96.8% (active) |  | -97.1% (active) |
| CN1CCN(c2ccc(Nc3nc(NCCNC(=O)c4ccc(C(F)(F)F)cc4)c4sccc4n3)cc2)CC1 | 45.7% | -100% (active) | -36.1% (active) | -82.2% (active) | 21.8% | -62.7% (active) | -99.7% (active) | -93.4% (active) | -54.4% (active) | -42.6% (active) | -67% (active) | -10.7% (active) | 41% | -99.5% (active) | -93.9% (active) | -96.3% (active) | 31.5% | -17.7% (active) | -89.7% (active) |
| Cc1ccc(-c2nc3ccc(C(=O)N=Nc4c(O)[nH]c5ccc([N+](=O)[O-])cc45)cc3[nH]2)cc1 | 47.8% | 57.5% | 66.9% | 83.5% | 60.1% | 93.5% | 52.7% | 84.8% | 73.8% | 104% | 66.6% | 78.4% | 60.8% | 89.3% | 54.9% | 60.4% | 55.4% |  | 85.6% |
